# Reference: PubChem BioAssay
# Results filed as inconclusive are left out. Activity calls are given as the source filed them. Unless noted, the rule behind the calls is not given here. Peptide text beside a SMILES is read from it.
# Experiments:
# [1] = signal quenchers or enhancers, Cy5 substrate/SSB – biochemical, NIH Clinical Collection, E. coli SSB, artefact control for HCV NS3 helicase inhibitor project (AID 743268); conditions: Cy5-oligo bound E. coli SSB, fluorescence interference
# [2] = chitosan synthesis blockers in C. neoformans – flow cytometry, Cibacron Brilliant Red staining (AID 1347148); conditions: Cryptococcus neoformans chitosan, stronger effect = lower value; at 10 µM unless noted;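 note: compound exposure lasted three days at 37 degrees C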
# F380Y = assay: BK channel mutant inhibitors and activators – cell-based, U2OS BacMam, thallium flux, beta subunits, selectivity assay, profiling panel (AID 1259406;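 active = thallium flux through the channel raised or lowered by more than 3 SD from vehicle-only wells, actives on both sides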;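 note: initial slope of Thallos dye fluorescence rise after thallium is added; log ratio against the mean of 0.3% DMSO vehicle wells on the same plate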); conditions: U2OS BacMam BK variants, at 30 µM
# F380Y/beta2Delta = assay: as above; conditions: U2OS BacMam BK variants, at 30 µM
# [3] = target: Calcium-activated potassium channel subunit alpha-1 (Homo sapiens) + Leucine-rich repeat-containing protein 26 (Homo sapiens) (UniProt Q12791+Q2I0M4); assay: as above; conditions: U2OS BacMam BK variants, F380Y/Slo1WT/gamma1, at 30 µM
# R275C = assay: as above; conditions: U2OS BacMam BK variants, at 30 µM
# R275C/beta1 = assay: as above; conditions: U2OS BacMam BK variants, at 30 µM
# R275C/beta2Delta = assay: as above; conditions: U2OS BacMam BK variants, at 30 µM
# [4] = system: Aerobactin synthetase IucA (Klebsiella pneumoniae); assay: inhibition of K. pneumoniae IucA enzyme – biochemical, Tocris library, absorbance (AID 1345561); conditions: purified IucA enzyme assay, absorbance (OD) read-out; stronger effect = lower value;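 tested at 8 µM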;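 note: 100% = enzyme without compound and 0% = no enzyme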
# [5] = rescue of PC12 cells from polyQ htt toxicity – LDH release (AID 1610); conditions: PC12 mutant huntingtin toxicity, final LDH at 4 uM, stronger effect = lower value
# [6] = growth inhibition, single agents and combos, LFS_MB_1R, cell-based, cisplatin or BGB combos, synergistic combos for chromothripsis tumors (AID 1671452; in the data active = inhibition above about 80%;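 note: cells exposed for 96 hours before readout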); conditions: LFS_MB_1R medulloblastoma cells, stronger effect = higher value
# [7] = growth inhibition, single agents and combos, CRL2098, cell-based, BGB or cisplatin IC20 combos, synergistic combos for chromothripsis tumors (AID 1671454; in the data active = inhibition above about 80%;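 note: cells exposed for 96 h before readout; 0% = vehicle DMSO and 100% = killing by high DMSO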); conditions: CRL2098 osteosarcoma cells, drug combinations, stronger effect = higher value
# [8] = growth inhibition, single agents and combos, HD-MB03, cell-based, BGB or cisplatin IC20 combos, synergistic combos for chromothripsis tumors (AID 1671455; in the data active = inhibition above about 83%;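 note: 0% = vehicle DMSO and 100% = high DMSO as cytotoxic control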); conditions: HD-MB03 medulloblastoma cells, stronger effect = higher value
# [9] = growth inhibition, single agents and combos, UWB1.289, cell-based, BGB or cisplatin combos, synergistic combos for chromothripsis tumors (AID 1671456; in the data active = inhibition above about 80%;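 note: cells exposed to compound for four days; 0% = vehicle DMSO and 100% = killing by high DMSO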); conditions: UWB1.289 ovarian carcinoma cells, stronger effect = higher value
# [10] = growth inhibition, single agents and combos, LFS_MB_2R, cell-based, cisplatin combos, synergistic combos for chromothripsis tumors (AID 1671457; in the data active = inhibition above about 80%;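 note: cells exposed to compound for four days before readout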); conditions: LFS_MB_2R medulloblastoma cells, stronger effect = higher value
# [11] = UWB1.289_BRCA1 ovarian cancer growth, cell-based, BGB or cisplatin combinations (AID 1671459; in the data active = inhibition above about 80%); conditions: UWB1.289 BRCA1 ovarian carcinoma, drug combinations, stronger effect = higher value
# [12] = drug combination toxicity in non-malignant astrocytes – cell-based, BGB or cisplatin IC20 combos, cytotoxicity control for chromothriptic childhood tumor combination screen (AID 1671460; in the data active = inhibition above about 80%;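 note: cells exposed to compounds for 96 hours before viability readout; 0% = vehicle and 100% = killing control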); conditions: Human astrocytes, viability inhibition, drug combinations, at 0.5 µM, stronger effect = higher value
# [13] = CRL1545 cell growth, single agent and combined, cisplatin and BGB IC20 combos (AID 1671464; in the data active = inhibition above about 80%;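 note: cells exposed to compound for 96 hours before readout; 0% = vehicle DMSO and 100% = high DMSO killing control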); conditions: CRL1545 osteosarcoma cells, stronger effect = higher value
# [14] = target: Huntingtin (Homo sapiens) (UniProt P42858); assay: mutant huntingtin aggregation blockers – QA1, dose response (AID 1584); conditions: in vitro mutant huntingtin aggregation assay; confirmation test; at 10 µM; stronger effect = lower value
# [15] = selective SMN2 exon splicing luciferase activators – cell-based, SMN2/SMN1 luciferase reporters (AID 1598); conditions: SMN2 vs SMN1 luciferase splicing reporter cells, at 10 µM; SMN1 luciferase ratio: measured here: SMN1 luciferase reporter average; SMN2 luciferase ratio: measured here: SMN2 luciferase reporter average, stronger effect = higher value; SMN2/SMN1 luciferase ratio: stronger effect = higher value
# [16] = measured here: combination with BGB IC40, at 0.05 µM
# [17] = measured here: combination with cisplatin, at 0.5 µM
# [18] = measured here: combination with cisplatin, at 5 µM
# [19] = measured here: combination with BGB at IC20, at 0.5 µM
# [20] = measured here: combination with cisplatin at IC20, at 0.5 µM
# [21] = measured here: combo with BGB at IC20, at 0.5 µM
# [22] = measured here: combo with cisplatin at IC20, at 0.5 µM
# [23] = measured here: inhibition with BGB combination, at 0.05 µM
# [24] = measured here: inhibition with cisplatin combination, at 0.05 µM
# [25] = BGB combination, concentration series, at 5 µM
# [26] = cisplatin combination, concentration series, at 5 µM
# [27] = measured here: combo with BGB IC20
# [28] = measured here: combo with cisplatin IC20
# [29] = measured here: with BGB IC20 combination, at 0.5 µM
# [30] = measured here: with cisplatin IC20 combination, at 0.5 µM
# Chain of Huntingtin (Homo sapiens) (P42858 whole entry, looked up): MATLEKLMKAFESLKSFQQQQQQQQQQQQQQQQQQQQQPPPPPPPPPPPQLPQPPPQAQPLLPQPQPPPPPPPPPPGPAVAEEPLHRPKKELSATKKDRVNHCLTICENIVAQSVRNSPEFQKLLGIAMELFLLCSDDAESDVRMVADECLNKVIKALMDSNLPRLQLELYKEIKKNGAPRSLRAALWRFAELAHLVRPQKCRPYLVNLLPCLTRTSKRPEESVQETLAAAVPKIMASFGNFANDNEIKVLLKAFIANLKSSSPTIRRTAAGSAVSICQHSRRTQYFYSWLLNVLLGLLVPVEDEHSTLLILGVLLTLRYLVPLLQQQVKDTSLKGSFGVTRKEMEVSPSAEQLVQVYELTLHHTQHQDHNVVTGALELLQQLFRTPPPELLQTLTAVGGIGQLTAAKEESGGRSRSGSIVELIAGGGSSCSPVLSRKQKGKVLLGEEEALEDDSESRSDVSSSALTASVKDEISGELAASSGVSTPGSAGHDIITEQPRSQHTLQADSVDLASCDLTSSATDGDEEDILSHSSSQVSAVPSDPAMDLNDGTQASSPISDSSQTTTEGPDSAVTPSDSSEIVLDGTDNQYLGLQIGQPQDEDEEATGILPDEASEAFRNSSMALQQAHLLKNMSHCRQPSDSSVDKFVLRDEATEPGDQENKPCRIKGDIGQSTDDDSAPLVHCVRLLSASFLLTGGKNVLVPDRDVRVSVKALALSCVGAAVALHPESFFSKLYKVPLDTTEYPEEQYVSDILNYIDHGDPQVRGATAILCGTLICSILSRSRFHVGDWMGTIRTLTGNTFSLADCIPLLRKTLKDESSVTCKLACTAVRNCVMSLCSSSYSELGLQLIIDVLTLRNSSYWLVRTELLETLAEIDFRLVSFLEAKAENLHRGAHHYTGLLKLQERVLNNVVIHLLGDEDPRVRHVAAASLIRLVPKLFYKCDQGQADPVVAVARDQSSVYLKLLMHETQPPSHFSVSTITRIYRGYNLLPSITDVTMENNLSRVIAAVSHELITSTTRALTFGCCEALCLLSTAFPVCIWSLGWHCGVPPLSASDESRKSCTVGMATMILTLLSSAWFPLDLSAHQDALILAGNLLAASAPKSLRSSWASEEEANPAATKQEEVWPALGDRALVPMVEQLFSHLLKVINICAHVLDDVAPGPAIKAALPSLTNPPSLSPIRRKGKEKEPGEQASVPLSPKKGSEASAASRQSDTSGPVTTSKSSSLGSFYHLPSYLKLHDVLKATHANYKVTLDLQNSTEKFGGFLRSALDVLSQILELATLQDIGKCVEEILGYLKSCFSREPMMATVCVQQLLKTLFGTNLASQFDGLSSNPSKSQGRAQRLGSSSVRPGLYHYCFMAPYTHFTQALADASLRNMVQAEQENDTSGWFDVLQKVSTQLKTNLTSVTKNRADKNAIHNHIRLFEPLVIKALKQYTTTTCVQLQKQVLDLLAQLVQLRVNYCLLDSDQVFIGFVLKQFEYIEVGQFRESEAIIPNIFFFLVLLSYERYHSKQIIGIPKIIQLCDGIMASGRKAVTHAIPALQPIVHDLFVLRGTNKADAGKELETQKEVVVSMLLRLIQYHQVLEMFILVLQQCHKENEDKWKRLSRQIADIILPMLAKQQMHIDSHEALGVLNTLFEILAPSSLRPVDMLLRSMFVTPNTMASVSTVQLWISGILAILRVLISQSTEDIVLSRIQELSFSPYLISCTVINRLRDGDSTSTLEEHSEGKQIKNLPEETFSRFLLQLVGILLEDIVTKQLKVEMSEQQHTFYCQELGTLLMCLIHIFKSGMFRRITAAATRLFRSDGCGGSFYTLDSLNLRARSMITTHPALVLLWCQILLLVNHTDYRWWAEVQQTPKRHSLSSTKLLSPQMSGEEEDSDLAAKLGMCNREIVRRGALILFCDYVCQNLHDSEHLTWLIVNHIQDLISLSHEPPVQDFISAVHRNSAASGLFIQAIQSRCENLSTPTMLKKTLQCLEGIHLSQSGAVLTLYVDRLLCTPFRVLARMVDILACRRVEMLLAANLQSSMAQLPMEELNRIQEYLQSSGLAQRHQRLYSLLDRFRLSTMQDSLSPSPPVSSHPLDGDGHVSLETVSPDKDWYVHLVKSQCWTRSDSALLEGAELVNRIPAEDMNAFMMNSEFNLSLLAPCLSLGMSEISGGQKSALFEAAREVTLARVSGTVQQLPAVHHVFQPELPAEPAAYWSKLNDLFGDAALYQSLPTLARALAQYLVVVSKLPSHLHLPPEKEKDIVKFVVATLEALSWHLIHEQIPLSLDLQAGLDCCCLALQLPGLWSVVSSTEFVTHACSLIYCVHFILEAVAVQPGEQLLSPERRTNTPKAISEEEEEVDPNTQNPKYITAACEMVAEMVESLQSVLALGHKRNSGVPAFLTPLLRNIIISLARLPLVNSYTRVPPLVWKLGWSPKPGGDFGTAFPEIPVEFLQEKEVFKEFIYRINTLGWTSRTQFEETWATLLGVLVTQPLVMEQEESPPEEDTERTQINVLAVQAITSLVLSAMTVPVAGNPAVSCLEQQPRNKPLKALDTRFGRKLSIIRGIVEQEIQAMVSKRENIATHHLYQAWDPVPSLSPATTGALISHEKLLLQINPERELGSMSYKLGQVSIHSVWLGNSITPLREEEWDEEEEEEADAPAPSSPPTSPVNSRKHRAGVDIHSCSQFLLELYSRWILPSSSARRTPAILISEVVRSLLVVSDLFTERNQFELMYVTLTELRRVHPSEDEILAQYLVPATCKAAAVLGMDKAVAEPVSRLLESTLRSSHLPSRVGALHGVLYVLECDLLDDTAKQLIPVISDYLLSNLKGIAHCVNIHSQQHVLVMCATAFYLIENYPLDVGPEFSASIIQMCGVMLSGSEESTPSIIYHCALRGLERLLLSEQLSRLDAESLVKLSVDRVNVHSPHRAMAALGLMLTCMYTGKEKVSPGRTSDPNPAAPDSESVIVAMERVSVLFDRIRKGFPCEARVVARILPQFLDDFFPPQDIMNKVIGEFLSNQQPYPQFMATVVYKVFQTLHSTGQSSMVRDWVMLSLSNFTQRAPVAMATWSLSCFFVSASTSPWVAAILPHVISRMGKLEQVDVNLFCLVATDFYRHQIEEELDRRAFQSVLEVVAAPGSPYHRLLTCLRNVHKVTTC
# Chain of Calcium-activated potassium channel subunit alpha-1 (Homo sapiens) + Leucine-rich repeat-containing protein 26 (Homo sapiens) (Q2I0M4 whole entry, looked up, one chain of several): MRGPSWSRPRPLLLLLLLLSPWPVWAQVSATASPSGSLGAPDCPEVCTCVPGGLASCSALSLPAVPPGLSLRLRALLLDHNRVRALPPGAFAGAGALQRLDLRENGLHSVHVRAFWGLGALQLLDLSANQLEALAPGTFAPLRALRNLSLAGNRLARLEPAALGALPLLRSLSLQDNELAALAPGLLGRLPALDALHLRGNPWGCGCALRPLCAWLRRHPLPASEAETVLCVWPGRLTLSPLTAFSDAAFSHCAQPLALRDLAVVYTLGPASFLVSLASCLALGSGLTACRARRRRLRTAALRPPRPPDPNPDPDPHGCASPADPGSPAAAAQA
structure (smiles),measurement,setting,value
C[C@]12CC[C@@H]3c4ccc(O)cc4CC[C@H]3[C@@H]1CC[C@@H]2O,fluorescence ratio,[1],1 (inactive)
same,fold fluorescence,[2],5.13 [at 183.6 µM] (inactive)
same,log fold change Tl+ flux,F380Y,0.0249 (inactive)
same,log fold change Tl+ flux,F380Y/beta2Delta,-0.0581 (inactive)
same,log fold change Tl+ flux,[3],0.072 (inactive)
same,log fold change Tl+ flux,R275C,0.021 (inactive)
same,log fold change Tl+ flux,R275C/beta1,0.0222 (inactive)
same,log fold change Tl+ flux,R275C/beta2Delta,-0.0294 (inactive)
CCC(=O)OCC(=O)[C@@]1(OC(=O)CC)[C@@H](C)C[C@H]2[C@@H]3CCC4=CC(=O)C=C[C@]4(C)[C@@]3(Cl)[C@@H](O)C[C@@]21C,fluorescence ratio,[1],1.01 (inactive)
same,log fold change Tl+ flux,F380Y,-0.163 (active)
same,log fold change Tl+ flux,F380Y/beta2Delta,-0.0617 (inactive)
same,log fold change Tl+ flux,[3],0.021 (inactive)
same,log fold change Tl+ flux,R275C,-0.105 (active)
same,log fold change Tl+ flux,R275C/beta1,0.0418 (inactive)
same,log fold change Tl+ flux,R275C/beta2Delta,0.0132 (inactive)
Cc1ccc(N(CC2=NCCN2)c2cccc(O)c2)cc1,fold fluorescence,[2],4.52 [at 177.7 µM] (inactive)
CCCCCCCCCCCC1=C(O)C(=O)C=C(O)C1=O,remaining activity,[4],99.6% (inactive)
CN1C[C@H](C(=O)N[C@]2(C)O[C@@]3(O)[C@@H]4CCCN4C(=O)[C@H](Cc4ccccc4)N3C2=O)C[C@@H]2c3cccc4[nH]cc(c34)C[C@H]21,remaining activity,[4],86.1% (inactive)
O=c1cc(-c2ccc(O)cc2)oc2cc(O)cc(O)c12,normalised LDH release,[5],0.887
same,remaining activity,[4],107% (inactive)
O=C(O)c1cccnc1C(=O)O,remaining activity,[4],95.4% (inactive)
COc1c(C)c2c(c(O)c1C/C=C(\C)CCC(=O)O)C(=O)OC2,remaining activity,[4],113% (inactive)
same,fold fluorescence,[2],7.43 [at 156.1 µM] (inactive)
CC/C(=C(\c1ccccc1)c1ccc(OCCN(C)C)cc1)c1ccccc1,remaining activity,[4],79.2% (inactive)
same,fold fluorescence,[2],8.26 [at 134.6 µM] (inactive)
COc1cc(CNC(=O)CCCC/C=C/C(C)C)ccc1O,remaining activity,[4],122% (inactive)
same,fold fluorescence,[2],7.26 [at 163.7 µM] (inactive)
NCCc1cnc[nH]1,remaining activity,[4],107% (inactive)
same,fold fluorescence,[2],5.22 [at 449.9 µM] (inactive)
O=c1cc(-c2ccccc2)oc2cc(O)c(O)c(O)c12,remaining activity,[4],119% (inactive)
CCCCOc1cc(CC2CNC(=O)N2)ccc1OC (stereo not drawn),remaining activity,[4],104% (inactive)
C1CCc2nnnn2CC1,remaining activity,[4],117% (inactive)
COc1ccc2cc1Oc1ccc(cc1)C[C@H]1c3cc(c(OC)cc3CCN1C)Oc1c(OC)c(OC)cc3c1[C@H](C2)N(C)CC3,fold fluorescence,[2],5.71 [at 80.3 µM] (inactive)
O=C(/C=C/c1ccc(O)c(O)c1)OCCc1ccccc1,remaining activity,[4],122% (inactive)
same,fold fluorescence,[2],6.87 [at 175.9 µM] (inactive)
CC(=O)N[C@@H](CC(=O)O)C(=O)N[C@@H](CCC(=O)O)C(=O)O (Ac-Asp-Glu-OH),remaining activity,[4],82.4% (inactive)
CCn1nc(C(=O)O)c(=O)c2cc3c(cc21)OCO3,inhibition,[6]; at 0.5 µM,-36.2% (inactive)
same,inhibition,[6]; [16],-30.8%
same,inhibition,[6]; [17],-40.5%
same,inhibition,[6]; [18],15.7%
same,inhibition,[7]; at 0.5 µM,-51.5% (inactive)
same,inhibition,[7]; [19],-50.7%
same,inhibition,[7]; [20],-58%
same,inhibition,[8]; at 0.5 µM,-4.61% (inactive)
same,inhibition,[8]; [21],-9.5%
same,inhibition,[8]; [22],-2.73%
same,inhibition,[9]; at 0.5 µM,-2.26% (inactive)
same,inhibition,[9]; [23],-31.4%
same,inhibition,[9]; [24],-13.5%
same,inhibition,[10]; at 0.5 µM,-9.44% (inactive)
same,inhibition,[10]; [17],-16.5%
same,inhibition,[10]; [18],-17.7%
same,inhibition,[11]; [25],14%
same,inhibition,[11]; at 0.5 µM,-2.39% (inactive)
same,inhibition,[11]; [26],6.77%
same,inhibition,[12],10.8% (inactive)
same,inhibition,[12]; [27],8.46%
same,inhibition,[12]; [28],10.9%
same,inhibition,[13]; at 0.5 µM,-33.4% (inactive)
same,inhibition,[13]; [29],-23%
same,inhibition,[13]; [30],-38.6%
same,inhibition,"[13]; single agent, at 0.05 µM",5.27%
same,inhibition,"[13]; single agent, at 5 µM",10.4%
O=c1c(O)c(-c2ccc(O)c(O)c2)oc2cc(O)ccc12,inhibition,[6]; at 0.5 µM,-4.27% (inactive)
same,inhibition,[6]; [16],-15.9%
same,inhibition,[6]; [17],-18.5%
same,inhibition,[6]; [18],-12.6%
same,inhibition,[7]; at 0.5 µM,3.92% (inactive)
same,inhibition,[7]; [19],-8.68%
same,inhibition,[7]; [20],27.9%
same,inhibition,[8]; at 0.5 µM,-0.08% (inactive)
same,inhibition,[8]; [21],1.14%
same,inhibition,[8]; [22],-0.856%
same,inhibition,[9]; at 0.5 µM,3.05% (inactive)
same,inhibition,[9]; [23],1.82%
same,inhibition,[9]; [24],-4.79%
same,inhibition,[10]; at 0.5 µM,1.64% (inactive)
same,inhibition,[10]; [17],-4.17%
same,inhibition,[10]; [18],-0.986%
same,inhibition,[11]; [25],14.5%
same,inhibition,[11]; at 0.5 µM,1.05% (inactive)
same,inhibition,[11]; [26],19.6%
same,inhibition,[12],10.6% (inactive)
same,inhibition,[12]; [27],1.09%
same,inhibition,[12]; [28],26.6%
same,inhibition,[13]; at 0.5 µM,-3.43% (inactive)
same,inhibition,[13]; [29],-7.45%
same,inhibition,[13]; [30],-1.43%
same,inhibition,"[13]; single agent, at 0.05 µM",31.3%
same,inhibition,"[13]; single agent, at 5 µM",6.36%
NC(N)=NC(N)=Nc1ccccc1,remaining activity,[4],119% (inactive)
COc1ccc(-c2coc3cc(O)cc(O)c3c2=O)cc1,normalised LDH release,[5],1.03
c1ccc2c(Cc3c[nH]c4ccccc34)c[nH]c2c1,fold fluorescence,[2],4.77 (inactive)
O=c1c(O)c(-c2ccc(O)cc2O)oc2cc(O)cc(O)c12,aggregation ratio,[14],0.704
CC(C(=O)O)c1ccc(N2Cc3ccccc3C2=O)cc1 (stereo not drawn),SMN1 luciferase ratio,[15],0.71
same,SMN2/SMN1 luciferase ratio,[15],2.02 (active)
same,SMN2 luciferase ratio,[15],1.4
CN1CCc2cccc3c2C1Cc1ccc(O)c(O)c1-3 (stereo not drawn),normalised LDH release,[5],0.891
C=C1c2c(Cl)ccc(O)c2C(O)=C2C(=O)[C@]3(O)C(O)=C(C(N)=O)C(=O)[C@@H](N(C)C)[C@@H]3[C@@H](O)[C@H]12,aggregation ratio,[14],0.703
CN1CCc2c(c3ccccc3n2Cc2ccccc2)C1,normalised LDH release,[5],0.901
COc1c2ccoc2cc2oc(=O)ccc12,inhibition,[6]; at 0.5 µM,-1.71% (inactive)
same,inhibition,[6]; [16],-39.8%
same,inhibition,[6]; [17],-31.5%
same,inhibition,[6]; [18],0.408%
same,inhibition,[7]; at 0.5 µM,-46.9% (inactive)
same,inhibition,[7]; [19],-48%
same,inhibition,[7]; [20],-47.5%
same,inhibition,[8]; at 0.5 µM,-4.51% (inactive)
same,inhibition,[8]; [21],-4.11%
same,inhibition,[8]; [22],-2.34%
same,inhibition,[9]; at 0.5 µM,-2.25% (inactive)
same,inhibition,[9]; [23],-12.4%
same,inhibition,[9]; [24],-7.34%
same,inhibition,[10]; at 0.5 µM,-16.1% (inactive)
same,inhibition,[10]; [17],-10.7%
same,inhibition,[10]; [18],0.771%
same,inhibition,[11]; [25],5.68%
same,inhibition,[11]; at 0.5 µM,-4.34% (inactive)
same,inhibition,[11]; [26],13.5%
same,inhibition,[12],1.97% (inactive)
same,inhibition,[12]; [27],-6.42%
same,inhibition,[12]; [28],7.69%
same,inhibition,[13]; at 0.5 µM,-17.9% (inactive)
same,inhibition,[13]; [29],-18.6%
same,inhibition,[13]; [30],-17.5%
same,inhibition,"[13]; single agent, at 0.05 µM",-2.38%
same,inhibition,"[13]; single agent, at 5 µM",22.5%
Cc1cc(/C=C/c2ccc3cc(N(C)C)ccc3[n+]2C)c(C)n1-c1ccccc1,aggregation ratio,[14],0.715
